Sampled rows, rich in hits. Any-hit rate of the full collection: about 12%.
HP1b binding inh: blocks HP1-beta chromodomain binding to methylated histone tails | Potency, µM (titrated, usually from 114 µM), without a hit: at the highest dose activity change, negative = inhibition, usual class: inhibitors | AlphaScreen HP1-beta / biotin-H3K9me3 peptide binding | actives 0.56% (n = 390,000) | AID 540317; note: nearly all actives have a fitted effect of over 70% in size
Target sequence (P83916 whole entry, looked up): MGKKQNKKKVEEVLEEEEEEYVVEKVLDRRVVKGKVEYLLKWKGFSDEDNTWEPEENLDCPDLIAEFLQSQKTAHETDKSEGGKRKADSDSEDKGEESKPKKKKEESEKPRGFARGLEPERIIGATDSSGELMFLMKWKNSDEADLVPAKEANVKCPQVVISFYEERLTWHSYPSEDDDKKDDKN
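AlphaScreen: HP1-beta (50 nM) preformed 30 min with biotin-H3(1-18)K9me3 peptide (50 nM) in PBS pH 7.4, 0.01% Tween-20. Compound added for 30 min at RT, then streptavidin donor/nickel chelate acceptor beads (10 ug/mL) for 30 min.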
Sfp PPTase inh: blocks B. subtilis Sfp PPTase activity; Q9F4F7; Biochemical Sfp PPTase activity, qHTS; Potency, µM, inactives show largest response in the series, negative = inhibition, most hits filed as inhibitors; actives 3.5% (n = 310,000); AID 1490;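 note: the enzyme is Sfp with the accession as filed and its product quenches rhodamine fluorescence; 0% = enzyme reaction without inhibitor and -100% = no enzyme wells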
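Compounds were incubated with enzyme (final 15 nM) for 15 min at room temperature before substrate addition started the reaction. Fluorescence at 525 nm excitation, 598 nm emission was recorded immediately and after 30 minutes.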
BAZ2B inh: BAZ2B (human) inhibition; Q9UIF8; AlphaScreen BAZ2B-H3K14Ac peptide displacement; Potency, µM (series often up to 114 µM), for inactives: at the highest dose activity change, negative = inhibition, most hits filed as inhibitors; actives 4.4% (n = 360,000); AID 504333; note: % is set by controls: 0 for no effect and ±100 for the full control effect; nearly all actives have a fitted effect of over 60% in size
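AlphaScreen displacement of biotin-H3(5-23)K14Ac peptide (50 nM final) from BAZ2B (50 nM final) in PBS pH 7.4, 0.01% Tween-20; complex preformed 30 min RT, then compounds (top 110 uM) 30 min RT, beads 20 min dark.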
G9a inh: inhibitors of human histone lysine methyltransferase G9a; Q96KQ7; G9a H3K9 monomethylation, AlphaScreen, 2 h; Potency, µM (titrated, usually from 102 µM), inactives show at the highest dose activity, negative = inhibition, most hits filed as inhibitors; actives 8.8% (n = 350,000); AID 504332; note: % is set by controls: 0 for no effect and ±100 for the full control effect; nearly all actives have a fitted effect of over 75% in size
Target sequence (Q96KQ7 913-1193 limits assumed): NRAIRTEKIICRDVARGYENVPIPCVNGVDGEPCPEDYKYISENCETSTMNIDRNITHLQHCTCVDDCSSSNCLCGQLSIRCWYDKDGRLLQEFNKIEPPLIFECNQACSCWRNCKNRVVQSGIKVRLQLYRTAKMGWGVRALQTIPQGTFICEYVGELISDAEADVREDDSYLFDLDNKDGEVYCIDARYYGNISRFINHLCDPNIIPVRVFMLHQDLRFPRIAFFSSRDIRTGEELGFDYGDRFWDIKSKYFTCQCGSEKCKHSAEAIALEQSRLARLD
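Readings reflect AlphaScreen signal from monomethyl-H3K9 antibody detection. HMT at 20 nM; substrate b-H3K9 500 nM; cofactor SAM 20 uM; 2 h RT reaction; compounds tested as titrations in qHTS with 15 min preincubation.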
JMJD2A Tudor inh: blocks the human JMJD2A Tudor domain; AlphaScreen JMJD2A-Tudor / H3K4me3 peptide binding; AID 504339; Potency, µM (top dose mostly 114 µM), inactives show at the highest dose activity change, negative = inhibition, actives largely listed as inhibitors; actives 4.4% (n = 390,000); note: % is set by controls: 0 for no effect and ±100 for the full control effect; nearly all actives have a fitted effect of over 50% in size
An asterisk follows results filed as active; ? = inconclusive; . = not tested or not shown; [ ] = dose if it differs, or a comment. Calls come from the whole dose curve; as a rule, active = well fitted curve in the direction sought with a large enough effect; inconclusive = small, poorly fitted or top-dose-only effect, or another doubt; inactive = no such curve, though single readings can be large; an effect the other way counts as inactive or inconclusive. Potency is the fitted concentration of half-maximal effect.

SMILES	HP1b binding inh	Sfp PPTase inh	BAZ2B inh	G9a inh	JMJD2A Tudor inh
Cc1ccc(C)c(NC(=S)NNC(=O)c2cc3c(s2)CCC(C)C3)c1 (centres undefined)	-19%	29%	-6%	35µM*	-32%
O=C(Nc1nc2c(s1)CN(Cc1ccccc1)CC2)C1CCCC1	15%	-7%	?	45µM*	-14%
O=c1[nH]c2ccc(Cl)cc2c(-c2ccccc2)c1SC(=S)N1CCCCC1	?	14µM*	?	11µM*	?
C=CCn1c(CSCc2ccccc2)nnc1SCC(=O)NCc1ccccc1	19%	4%	-10%	20%	-9%
CCc1ccc(NC(=O)CN2C(=O)c3ccccc3Sc3ccc(C(=O)N4CCCC4)cc32)cc1	3%	.	-15%	-31%[59 µM]	-12%
Cc1c(Cl)c(C(=O)NNC(=S)Nc2ccccc2)nn1C	29%	5%	8%	3.5µM*	-12%
CN(C)c1ccc(/C=N/n2c(C3CCCCC3)n[nH]c2=S)cc1	?	-20%	?	10µM*	40µM*
CCN(c1ccccc1)S(=O)(=O)c1cc2c3c(c1)C(C)C(=O)N3CCC2 (centres undefined)	32%	7%	-1%	23%	-4%
Cc1ccc(Cn2nc3n(c2=O)-c2cc(Cl)ccc2OC3)cc1	44%	.	-16%	15%[59 µM]	-3%
O=C(O)C1Nc2c(C(=O)N3CCOCC3)cccc2C2C=CCC12 (centres undefined)	40µM*	7.1µM*	20µM*	8.9µM*	11µM*
N#C/C(=C/c1ccc(N2CCCCC2)cc1)c1cccc(F)c1	?	-8%	-35%	4%[59 µM]	?
CCc1ccc[n+](-c2nc3ccccc3nc2C(=C=[N-])C#N)c1	30%	-18%	-35%	?	-6%
Cn1c(=O)c2c(SCc3cccnc3)nc(CC(C)(C)C)nc2n(C)c1=O	62%	56µM*	0%	1%	-11%
O=C1OCCC1Sc1nnc(-c2ccco2)n1-c1ccccc1 (centres undefined)	42%	-1%	-13%	10%[59 µM]	-10%
COc1cccc(CNC(=O)CCCN2C(=O)CSc3c2c(C)nn3-c2ccccc2)c1OC	-3%	.	-23%	3%[59 µM]	-12%
O=C(O)c1cnccn1	?	?	45µM*	8.9µM*	25µM*
CCCCNc1c(-c2cccc(-c3cc(C(C)=O)cs3)c2)nc2ccc(C)cn12	-26%	.	35µM*	-16%[2.33 µM]	25µM*
Cc1ccc(NC(=S)c2nc3ccccc3[nH]2)c(C)c1	?	-1%	28µM*	?	?
CC(=O)Nc1ccc(SCC(=O)Nc2cc(C)on2)cc1	46%	?	5%	45µM*	0%
COc1ccc(N2CCN(C(=O)CSCc3ccc(C)cc3)CC2)cc1	53%	.	4%	?	?
CCCCCCCCCCCCC/C=C/[C@@H](O)[C@H](CO)NC(=O)CCCCCCCCCCCCCCC	.	-4%	.	-1%[59 µM]	.
Cc1cccc(C(C)(C)C)c1OCCn1ccnc1	50µM*	2%	79µM*	18µM*	1.3µM*
Cc1cc(C)n(CCc2nc(-c3ccco3)cs2)n1	?	8.9µM*	50µM*	3.5µM*	50µM*
Cc1cc(C)n2nc(C(=O)Nc3cccnc3)nc2n1	24%	-2%	16%	-27%[12.7 µM]	-13%
Cc1ccccc1NC(=O)Cc1nnc(SCC(=O)NC2=NCCS2)n1C	-8%	7%	-2%	?	25µM*
Cc1ccc(OCC(=O)NCC2CCCO2)c(C)c1 (centres undefined)	45%	5%	-16%	4%	2%

Compound activity from PubChem.
